PfHsp40 rescue: rescue of yeast from PfHsp40 toxicity, primary screen, S. cerevisiae, ATP luminescence; S. cerevisiae expressing PfHsp40, growth rescue; growth rescue, % at 12.5 µM; 0.68% of 340,000 active; AID 504582, 2011; in the data active means growth rescue above about 28%, passing the limit was not always enough;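 further: yeast W303a lacking pdr1 and pdr3 grown in galactose medium; growth measured after three days at 30 °C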
FadD28 binding: inhibitors of FadD28 bisubstrate probe binding, primary screen, biochemical, fluorescence polarization, single point; 0.22% of 360,000 active; inhibition, % at 12.5 µM; in the data active means inhibition above about 8.5%, passing the limit was not always enough
Mtb BioA inh: M. tuberculosis BioA enzyme inhibitors, primary screen, biochemical, plate reader, single point, HTS. 7,8-diaminopelargonic acid synthase BioA (Mycobacterium tuberculosis). purified M. tuberculosis BioA enzyme. inhibition, % at 9.99 µM. 0.096% of 360,000 active; in the data active means inhibition above about 40%
PrP 5UTR inh: inhibition of PrP 5' UTR reporter expression. 0.35% of 340,000 active. AID 488862, 2010. inhibition, % (test concentration not listed). cell-based PrP 5' UTR mRNA reporter, plate reader; in the data active means inhibition above about 52%; further: 0 = median of the neutral control wells
Yp Topo-I inh: Yersinia pestis topoisomerase I inhibitors, primary screen, biochemical, cleavage product accumulation, plate reader, single point. DNA topoisomerase I (Yersinia pestis CO92). Y. pestis Topo-I cleavage product accumulation. activity, % at 10 µM. 0.064% of 360,000 active. AID 504884, 2011; in the data active means activity above about 50%, passing the limit was not always enough
An asterisk follows results filed as active; ? = inconclusive; . = no result given; + = active, no number. Most compounds without a hit are left out; they make up all but 1.1% or so of the library.

SMILES	PfHsp40 rescue	FadD28 binding	Mtb BioA inh	PrP 5UTR inh	Yp Topo-I inh
Cc1nc(SC(C)C(=O)Nc2cccc(C(F)(F)F)c2)c2c(C)c(C(=O)O)sc2n1 (configuration not stated)	49*	-3	.	-9	-2
COc1ccccc1NC(=O)c1cc2ccccc2o/c1=N\O	1	-1	-1	-78	0
COc1ccc(C(=O)/C=C2\Sc3ccccc3N2C)cc1	1	1	.	-69	26
Cc1nn(-c2ccccc2)c(C)c1/C=N/NC(=O)c1cc(C(C)(C)C)[nH]n1	-1	-3	2	-14	5
CCCCCCC[C@@H](C/C=C/CCC(=O)N(C)C/C(=C/Cl)C/C(=C\C(=O)N1C[C@H](O)CC1=O)OC)OC	54*	-1	0	-10	26
CO[C@@H]1CN(C)C(=O)c2ccc(NC(=O)c3cc(C)on3)cc2OC[C@H](C)N(C(C)=O)C[C@H]1C	.	.	1	.	.
Oc1cccc(/C=N/n2c(C3CCCCC3)n[nH]c2=S)c1	0	.	2	3	-2
CC(C)(C)c1ccc(-n2nc(C#N)c(Cl)cc2=O)cc1	146*	1	.	-76	-1
O=C(NCc1ccc(Cl)cc1)C1CCN(S(=O)(=O)c2cccnc2)CC1	0	-5	0	-8	-2
CC(Sc1nnc(CNc2cccc3ccccc23)n1-c1ccccc1)C(=O)N/N=C/c1ccco1 (configuration not stated)	1	25*	-2	-21	3
C[C@]12C=CC(=O)C=C1CC[C@@H]1[C@@H]2CC[C@]2(C)C(=O)CC[C@@H]12	48*	-1	7	-20	4
C[C@@H]1CN([C@@H](C)CO)C(=O)c2cc(NS(=O)(=O)c3ccccc3)ccc2O[C@@H](C)CCCCO[C@@H]1CN(C)S(=O)(=O)c1ccccc1	.	.	-4	.	.
COc1cccc(S(=O)(=O)Nc2ccc3c(c2)C(=O)N(C)[C@@H]2CC[C@H](CC(=O)NCC4CCCCC4)O[C@H]2CO3)c1	.	.	0	.	.
CC(C)NC(=O)Nc1ccc2c(c1)C(=O)N([C@@H](C)CO)C[C@@H](C)[C@H](CN(C)C(=O)Nc1ccc(C(F)(F)F)cc1)O2	.	.	0	.	.
O=C(C[C@H]1C[C@H]2c3cc(NC(=O)Cc4ccncc4)ccc3O[C@H]2[C@H](CO)O1)NCc1ccccc1	.	.	-2	.	.
Cc1ccc(-c2oc3ccccc3c(=O)c2O)cc1	-1	-2	-1	-16	22
O=C(Nc1cccc(-c2nc3ccccc3s2)c1)C1=COCCO1	1	-5	.	-14	10
Cn1c(COc2ccc3ccccc3c2)nnc1SCC(N)=O	-1	-5	0	-49	8
COc1ccc2nc(NC3=NCCN3)sc2c1	126*	-2	1	-85	-2
C[C@@H]1CN([C@@H](C)CO)C(=O)c2cc(-c3ccc(F)cc3)cnc2O[C@@H]1CN(C)C(=O)Cc1ccccn1	.	.	-1	.	.
Cc1noc(C)c1S(=O)(=O)N(C)C[C@@H]1Oc2ccc(NC(=O)Nc3ccc4c(c3)OCO4)cc2CC(=O)N([C@H](C)CO)C[C@H]1C	.	.	1	.	.
COCCNC(=O)CN(CCc1ccccc1)S(=O)(=O)c1ccc(OC)cc1	-1	0	0	-28	9
COc1cccc(/C=C2/SC(=S)N(CC(=O)NNC(=O)c3ccccc3O)C2=O)c1	155*	-4	.	-12	-3
CCCNC(=O)C[C@H]1CC[C@H]2[C@@H](COc3ccc(NS(=O)(=O)c4ccccc4C)cc3C(=O)N2C)O1	.	.	-1	.	.
C[C@@H]1CN([C@@H](C)CO)C(=O)c2cc(/C=C/c3ccccc3)cnc2O[C@@H]1CN(C)C(=O)Nc1ccccc1F	.	.	9	.	.
SMILES	PfHsp40 rescue	FadD28 binding	Mtb BioA inh	PrP 5UTR inh	Yp Topo-I inh
O=C(Oc1cc2oc(=O)cc(-c3ccccc3)c2cc1Cl)C1CCCCC1	68*	-2	0	-15	9
COC(=O)C1=C(C)NC(C)=C(C(=O)OC)C1c1ccccc1[N+](=O)[O-]	37*	2	0	11	2
COc1ccc(S(=O)(=O)NCc2cc(=O)n(C)c(=O)n2C)cc1C	41*	-3	0	-19	4
CN(C)c1ccc2nc3ccc(=O)cc-3sc2c1	.	?	1	.	+
CCCNC(=O)N1[C@@H](C#N)[C@H](c2ccc(-c3cccc(OC)c3)cc2)[C@@H]1CO	.	.	0	.	.
COc1cccc(S(=O)(=O)N[C@@H]2CC[C@@H](CC(=O)NC3CCC3)O[C@@H]2CO)c1	.	.	0	.	.
O=C(CSc1ccc(-c2ccccn2)nn1)NCc1ccc(Cl)cc1	331*	-1	.	-16	5
Cn1c(COc2ccc3ccccc3c2)nnc1SCC(=O)OC1CCCCC1	49*	-3	1	-13	6
